According to the supplement of paper PMC6555819:

Columns and labels:
Assay in all cases: PBM binding z-score (relative to random genomic background probes); higher = stronger binding; sequences stand for … in GC…GCGATTGACAGCGTAGAATGAAGG
[1] = test system: FXR:RXRa (NR concentration 270 nM, RXRa partner concentration 90 nM)
How it was run: (§1)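 Antibodies against each partner of ligand-free nuclear receptor dimers (one per run) detected binding on custom Agilent 4×180K protein-binding microarrays after 1 h incubation. The double-stranded probes had 34-nt variable regions carrying direct-repeat seeds, single-nucleotide variants, half-site ablations and random human genomic background sequences. Binding z-scores, from regression-normalized fluorescence, use the random background probes as reference.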

[2] = test system: LXRa:RXRa (NR concentration 270 nM, RXRa partner concentration 90 nM)
How it was run: as §1

[3] = test system: LXRa homodimer (NR concentration 270 nM)
How it was run: as §1

[4] = test system: LXRb:RXRa (NR concentration 270 nM, RXRa partner concentration 90 nM)
How it was run: as §1

[5] = test system: LXRb homodimer (NR concentration 270 nM)
How it was run: as §1

[6] = test system: PPARg:RXRa (NR concentration 180 nM, RXRa partner concentration 90 nM)
How it was run: as §1

[7] = test system: PPARg:RXRa 270nM:90nM, anti-RXR (NR concentration 270 nM, RXRa partner concentration 90 nM)
How it was run: as §1

[8] = test system: PPARg:RXRa 30nM:10nM, anti-RXR (NR concentration 30 nM, RXRa partner concentration 10 nM)
How it was run: as §1

[9] = test system: PPARg:RXRa 90nM:30nM, anti-RXR (NR concentration 90 nM, RXRa partner concentration 30 nM)
How it was run: as §1

Row | Sequence | PBM binding z-score [1] | PBM binding z-score [2] | PBM binding z-score [3] | PBM binding z-score [4] | PBM binding z-score [5] | PBM binding z-score [6] | PBM binding z-score [7] | PBM binding z-score [8] | PBM binding z-score [9]
1 | CTCGAAAGGTGGTGCTCAGGTGAGTATACCAAAC | -0.352 | -0.533 | -0.489 | -0.329 | -0.573 | -0.375 | -0.0981 | -0.462 | -0.126
2 | ATCGAAAGGTGGACGAGGTGAGTATACACCGTTT | 0.217 | -0.178 | -0.304 | -0.111 | -0.212 | 0.872 | 0.439 | 0.356 | 0.402
3 | GGTACGAGGGCAAAGTTGATAGCATCTGTCGACG | 1.46 | 1.03 | -0.421 | 0.954 | -0.42 | 5.89 | 6.23 | 4.16 | 6.02
4 | ATCTGTAGGTTATCGGGTCATTCAGTTTGCGCAT | 3.02 | 3.6 | 2.79 | 3.06 | 1.36 | 3.9 | 4.43 | 1.41 | 3.37
5 | CCTAGTTGGTCAAGGTCTCACACGCTATAGGTAC | 0.271 | 0.379 | 0.569 | 0.343 | 0.483 | 0.786 | 1.09 | 0.321 | 0.561
6 | CCCGCTAGGTCATGGTCAGCTAATCTACAGTATG | 3.68 | 2.72 | 0.611 | 2 | -0.348 | 2.43 | 2.82 | 0.967 | 1.94
7 | TCTCGGAGGACACGAAGGTCAAAGCTTTCCAGAG | 2.68 | 2.91 | 2.05 | 2.91 | -0.25 | 1.14 | 2.53 | 2.73 | 2.51
8 | CCTACTGGGCCATTCAGAGGTCATTGTTCATATG | 2.55 | 4.4 | 6.96 | 3.77 | 0.5 | 1.98 | 3.18 | 0.535 | 2.16
9 | TCTAGTTGGTCAAAGGCCACACACTCGAAATGCG | 0.691 | 0.811 | 0.139 | 0.867 | -0.181 | 6.54 | 7.01 | 6.34 | 7.68
10 | CCTGCTAGGTCAATGGTCAGCTAAAGCAGCTCGC | 3.01 | 2.21 | -0.22 | 1.4 | -0.359 | 4.36 | 5.49 | 3.2 | 5.15
11 | GCTAGTTGGTCAGTAAATGGTCACACACCGGTCG | 0.041 | -0.126 | -0.00637 | -0.244 | -0.204 | 0.366 | -0.00235 | -0.52 | -0.282
12 | CCTAGCCGGCCAATCTGGGTCACTCAAGGCTTGA | 0.614 | 0.785 | 0.0438 | 1.02 | -0.78 | 1.68 | 2.15 | -0.425 | 1.27
13 | GATTACGGGTCAAAGGTTATAGCATGAATAGAAT | 7.94 | 6.17 | 1.25 | 6.01 | 0.564 | 11.8 | 9.6 | 10.5 | 11.3
14 | CGTCCAACGTCAGCAGGTCAGTGAAAGCGACGTG | -0.27 | -0.136 | -0.366 | -0.0519 | -0.788 | -0.188 | -0.476 | -0.755 | -0.842
15 | CAAACTAGGTCAAAGGTCAAAATCGAGCCAACCA | 8.54 | 7.06 | 4.95 | 7.22 | 3.3 | 13.4 | 11.8 | 13.7 | 14.5
16 | AGAATGAGGTTAACAAAGATCAGGGAAACGCTTG | 2.66 | 5.37 | 0.105 | 2.63 | -0.171 | 2.62 | 2.59 | 1.09 | 1.88
17 | AGTGAAAGTTCAGGACGAGGTAACGTAAAGCACG | 3.78 | 3.69 | 1.17 | 1.94 | 0.34 | 3.61 | 4.03 | 1.48 | 2.89
18 | GCTGCTCGGTCAACTGATGGTCAGCTAAAGCTCG | 0.704 | 0.751 | 0.0425 | -0.248 | -0.201 | -0.584 | -0.239 | -0.686 | -0.163
19 | CCTTACAGGTCACGAGGTTATAGCACGACGAGCG | 7.41 | 5.59 | 2.37 | 4.42 | 0.788 | 7.55 | 6.56 | 3.71 | 5.37
20 | GCTGCTAGGTCGACTGATGGTCAGCTAAAGCTCG | -0.376 | -0.522 | -0.803 | -0.528 | -1.35 | -0.467 | -0.365 | -0.591 | -0.382
21 | AGTCAAAGTTCAGTAGGTAACGTAAGATTCAGCT | 2.64 | 3.04 | 1.6 | 1.67 | 0.481 | 5.39 | 5.2 | 2.18 | 4.2
22 | CCGACTGGGTCAAAGGTTACCATACTCAGTACGA | 4.79 | 4.3 | 0.367 | 4.02 | -0.508 | 12 | 10.2 | 9.87 | 11.1
23 | AGTCAAAGTTCAGCACGAGGTAACGTAAAGCACG | 4.45 | 4.19 | 1.47 | 2.23 | 0.567 | 4.88 | 5.1 | 2.2 | 4.2
24 | CATACAGGGTAAGCTAGGCCAGAGTAGGGACGGC | 0.167 | 0.793 | -0.335 | -0.589 | -0.153 | 0.575 | -0.433 | -0.335 | -0.43
25 | CAAACTAGGTCACCGGAAGGTCATAGTCCGCATG | 6.02 | 5.59 | 4.48 | 4.88 | 0.927 | 9.71 | 7.81 | 6.11 | 7.67
26 | TAGCCTAGGTTATGCGGGCCAGTATAGTGTCGGC | -0.487 | -0.497 | -0.618 | -0.71 | -1.29 | 0.00764 | -0.446 | -0.658 | -0.569
